# Test results: ChEMBL document CHEMBL3988442, “University of Dundee, Small-Polar-MMV Screening Library” (2021)
# For some of these results: Results with a measured potency or affinity are listed apart.
# Tests used:
# Set-up in all cases: scale not given: direction of the effect not stated beside the values
# [1] = target: Protein translocase subunit SecA (Escherichia coli (strain K12)) (UniProt P10408); test: Assay to Identify E. coli SecA ATPase Inhibitors; type: functional; settings: 30 µM
# [2] = target: T1, Ubiquitin-activating enzyme e1, putative (Leishmania donovani (strain BPK282A1)) (UniProt E9BSI1); test: Leishmania donovani Ubiquitin Activating Enzyme (LdE1); type: functional; settings: 30 µM
# T1 sequence (whole entry): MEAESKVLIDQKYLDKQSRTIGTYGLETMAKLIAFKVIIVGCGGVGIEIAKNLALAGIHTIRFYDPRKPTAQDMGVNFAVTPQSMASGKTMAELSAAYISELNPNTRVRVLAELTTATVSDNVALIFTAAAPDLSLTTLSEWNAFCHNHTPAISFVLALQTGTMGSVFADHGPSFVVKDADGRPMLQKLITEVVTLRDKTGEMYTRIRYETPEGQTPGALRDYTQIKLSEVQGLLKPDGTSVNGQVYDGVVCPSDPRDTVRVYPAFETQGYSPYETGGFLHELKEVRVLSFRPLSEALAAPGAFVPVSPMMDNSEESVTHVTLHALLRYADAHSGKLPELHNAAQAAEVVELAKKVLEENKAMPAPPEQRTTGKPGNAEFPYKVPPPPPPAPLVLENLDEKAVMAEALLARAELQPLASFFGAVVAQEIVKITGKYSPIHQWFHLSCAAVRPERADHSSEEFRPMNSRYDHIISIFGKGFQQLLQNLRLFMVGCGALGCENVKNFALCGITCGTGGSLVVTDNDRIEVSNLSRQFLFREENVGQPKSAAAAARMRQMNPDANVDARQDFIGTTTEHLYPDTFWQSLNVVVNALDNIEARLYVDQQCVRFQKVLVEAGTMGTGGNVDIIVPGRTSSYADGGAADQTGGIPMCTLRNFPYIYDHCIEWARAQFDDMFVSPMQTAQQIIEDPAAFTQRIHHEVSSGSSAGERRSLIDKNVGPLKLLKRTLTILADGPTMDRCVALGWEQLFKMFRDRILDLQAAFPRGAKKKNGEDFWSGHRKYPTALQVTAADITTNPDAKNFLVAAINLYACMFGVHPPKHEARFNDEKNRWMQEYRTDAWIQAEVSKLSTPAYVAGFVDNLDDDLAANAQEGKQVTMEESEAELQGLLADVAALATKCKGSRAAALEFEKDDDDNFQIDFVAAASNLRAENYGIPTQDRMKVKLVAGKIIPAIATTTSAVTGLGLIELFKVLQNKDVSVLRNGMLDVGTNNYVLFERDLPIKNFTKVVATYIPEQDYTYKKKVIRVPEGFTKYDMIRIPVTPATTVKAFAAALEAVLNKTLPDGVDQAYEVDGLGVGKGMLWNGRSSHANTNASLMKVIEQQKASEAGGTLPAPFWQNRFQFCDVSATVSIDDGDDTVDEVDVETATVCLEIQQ
# [3] = target: AMP-activated protein kinase, AMPK (Homo sapiens) (UniProt P54646+O43741+P54619+Q9UGJ0+Q9Y478+Q13131+Q9UGI9); test: AMP-dependent Kinase enzyme assay. An in vitro enzyme assay that detects ADP turnover that is directly proportional to AMPK activity. This uses naive AMPK that is activated during the assay with MK-8722; type: functional; settings: 30 µM
# [4] = target: Sialic acid-binding Ig-like lectin 9 (Homo sapiens) (UniProt Q9Y336); test: Hs-Siglec9 ALPHAscreen SOP 20170721; settings: 10 µM
# Sequence of Sialic acid-binding Ig-like lectin 9 (Homo sapiens) (Q9Y336 whole entry): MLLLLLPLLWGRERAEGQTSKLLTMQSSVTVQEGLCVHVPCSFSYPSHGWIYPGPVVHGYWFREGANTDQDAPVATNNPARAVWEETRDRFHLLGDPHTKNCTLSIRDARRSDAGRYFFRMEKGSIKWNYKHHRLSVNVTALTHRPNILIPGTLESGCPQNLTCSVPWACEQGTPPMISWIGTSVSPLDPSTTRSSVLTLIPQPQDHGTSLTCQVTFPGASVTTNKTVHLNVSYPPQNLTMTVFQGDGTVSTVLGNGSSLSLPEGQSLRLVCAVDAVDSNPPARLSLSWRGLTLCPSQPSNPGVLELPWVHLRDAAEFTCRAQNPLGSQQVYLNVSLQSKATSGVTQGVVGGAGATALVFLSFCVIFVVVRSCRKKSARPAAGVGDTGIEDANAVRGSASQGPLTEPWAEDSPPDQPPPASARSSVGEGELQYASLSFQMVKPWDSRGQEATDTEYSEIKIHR
# Trypanosoma cruzi = test: Trypanosoma cruzi phosphomannomutase and mannose-1-phosphate guanylyltransferase assay; type: functional; settings: 10 µM
# [5] = target: T2, Arginase-2, mitochondrial (Homo sapiens) (UniProt P78540); test: in vitro enzyme assay to detect the production of urea directly proportional to the activity of Arginase II; type: functional; settings: 33.3 µM; also: in the data most compounds retested in dose-response had high values
# T2 sequence (whole entry): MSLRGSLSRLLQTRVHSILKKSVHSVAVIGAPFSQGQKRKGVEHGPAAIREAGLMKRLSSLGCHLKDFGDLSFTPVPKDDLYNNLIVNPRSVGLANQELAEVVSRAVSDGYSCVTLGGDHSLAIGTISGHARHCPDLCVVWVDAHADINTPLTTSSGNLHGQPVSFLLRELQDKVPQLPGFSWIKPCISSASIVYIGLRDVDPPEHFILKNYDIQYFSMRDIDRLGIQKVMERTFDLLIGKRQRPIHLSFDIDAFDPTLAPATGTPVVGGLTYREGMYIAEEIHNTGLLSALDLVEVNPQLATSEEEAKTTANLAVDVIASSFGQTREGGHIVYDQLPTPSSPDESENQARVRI
# [6] = target: T3, Proteasome subunit beta (Trypanosoma cruzi) (UniProt O96673); test: Trypanosoma cruzi proteasome chymotrypsin-like activity (TcProtChymo) assay.; also: in the data most compounds retested in dose-response had high values; type: functional; settings: 9.37 µM
# T3 sequence (whole entry): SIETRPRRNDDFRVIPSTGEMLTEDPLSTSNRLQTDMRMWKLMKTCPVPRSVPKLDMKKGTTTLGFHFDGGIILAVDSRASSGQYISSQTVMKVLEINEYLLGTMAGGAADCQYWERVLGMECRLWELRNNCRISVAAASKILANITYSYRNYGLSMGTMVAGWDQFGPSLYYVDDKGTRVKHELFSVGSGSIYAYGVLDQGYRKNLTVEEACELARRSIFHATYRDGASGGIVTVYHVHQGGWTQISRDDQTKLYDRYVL
# Homo sapiens = species on record: Homo sapiens; test: To identify inhibition of the IFN signalling (Jak-Stat) pathway via expression of an eGFP reporter gene under the control of an IFN-stimulated response element (ISRE) containing MxA promoter.; type: functional; settings: 30 µM
# [7] = target: T4, Tyrosyl-tRNA synthetase, putative (Trypanosoma cruzi (strain CL Brener)) (UniProt Q4DSP6); test: Trypanosoma cruzi tyrosyl tRNA synthetase (TcYRS) _High Tyrosine SOP; type: functional; settings: 30 µM; also: in the data most compounds retested in dose-response had high values
# T4 sequence (whole entry): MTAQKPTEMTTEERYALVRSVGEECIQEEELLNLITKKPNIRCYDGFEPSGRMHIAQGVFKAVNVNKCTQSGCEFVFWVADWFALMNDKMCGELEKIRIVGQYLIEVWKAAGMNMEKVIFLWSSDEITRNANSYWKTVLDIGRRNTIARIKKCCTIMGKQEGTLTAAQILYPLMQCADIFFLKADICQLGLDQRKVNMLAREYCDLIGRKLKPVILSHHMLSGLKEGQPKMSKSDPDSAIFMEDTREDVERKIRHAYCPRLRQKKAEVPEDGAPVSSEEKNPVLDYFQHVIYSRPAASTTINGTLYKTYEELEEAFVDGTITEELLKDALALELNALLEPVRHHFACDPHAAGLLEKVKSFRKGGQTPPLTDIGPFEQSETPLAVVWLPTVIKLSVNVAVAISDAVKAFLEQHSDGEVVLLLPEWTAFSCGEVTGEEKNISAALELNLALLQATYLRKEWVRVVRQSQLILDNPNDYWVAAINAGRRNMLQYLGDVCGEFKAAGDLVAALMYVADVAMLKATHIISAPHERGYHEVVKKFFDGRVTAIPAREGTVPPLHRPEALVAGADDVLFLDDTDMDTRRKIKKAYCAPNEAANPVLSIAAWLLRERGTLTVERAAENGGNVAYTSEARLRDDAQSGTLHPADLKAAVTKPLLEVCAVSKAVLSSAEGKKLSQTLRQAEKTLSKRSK
# [8] = target: T4, Tyrosyl-tRNA synthetase, putative (Trypanosoma cruzi (strain CL Brener)); test: Trypanosoma cruzi tyrosyl tRNA synthetase (TcYRS) SOP; type: functional; settings: 30 µM
# [9] = target: Chromo domain-containing protein 1 (Saccharomyces cerevisiae (strain ATCC 204508 / S288c) (Baker's yeast)) (UniProt P32657); test: ScCHD-1 Enzyme Inhibition Assay; type: functional; settings: 30 µM; also: in the data most compounds retested in dose-response had high values
# Sequence of Chromo domain-containing protein 1 (Saccharomyces cerevisiae (strain ATCC 204508 / S288c) (Baker's yeast)) (P32657 whole entry, the tested form may be a part): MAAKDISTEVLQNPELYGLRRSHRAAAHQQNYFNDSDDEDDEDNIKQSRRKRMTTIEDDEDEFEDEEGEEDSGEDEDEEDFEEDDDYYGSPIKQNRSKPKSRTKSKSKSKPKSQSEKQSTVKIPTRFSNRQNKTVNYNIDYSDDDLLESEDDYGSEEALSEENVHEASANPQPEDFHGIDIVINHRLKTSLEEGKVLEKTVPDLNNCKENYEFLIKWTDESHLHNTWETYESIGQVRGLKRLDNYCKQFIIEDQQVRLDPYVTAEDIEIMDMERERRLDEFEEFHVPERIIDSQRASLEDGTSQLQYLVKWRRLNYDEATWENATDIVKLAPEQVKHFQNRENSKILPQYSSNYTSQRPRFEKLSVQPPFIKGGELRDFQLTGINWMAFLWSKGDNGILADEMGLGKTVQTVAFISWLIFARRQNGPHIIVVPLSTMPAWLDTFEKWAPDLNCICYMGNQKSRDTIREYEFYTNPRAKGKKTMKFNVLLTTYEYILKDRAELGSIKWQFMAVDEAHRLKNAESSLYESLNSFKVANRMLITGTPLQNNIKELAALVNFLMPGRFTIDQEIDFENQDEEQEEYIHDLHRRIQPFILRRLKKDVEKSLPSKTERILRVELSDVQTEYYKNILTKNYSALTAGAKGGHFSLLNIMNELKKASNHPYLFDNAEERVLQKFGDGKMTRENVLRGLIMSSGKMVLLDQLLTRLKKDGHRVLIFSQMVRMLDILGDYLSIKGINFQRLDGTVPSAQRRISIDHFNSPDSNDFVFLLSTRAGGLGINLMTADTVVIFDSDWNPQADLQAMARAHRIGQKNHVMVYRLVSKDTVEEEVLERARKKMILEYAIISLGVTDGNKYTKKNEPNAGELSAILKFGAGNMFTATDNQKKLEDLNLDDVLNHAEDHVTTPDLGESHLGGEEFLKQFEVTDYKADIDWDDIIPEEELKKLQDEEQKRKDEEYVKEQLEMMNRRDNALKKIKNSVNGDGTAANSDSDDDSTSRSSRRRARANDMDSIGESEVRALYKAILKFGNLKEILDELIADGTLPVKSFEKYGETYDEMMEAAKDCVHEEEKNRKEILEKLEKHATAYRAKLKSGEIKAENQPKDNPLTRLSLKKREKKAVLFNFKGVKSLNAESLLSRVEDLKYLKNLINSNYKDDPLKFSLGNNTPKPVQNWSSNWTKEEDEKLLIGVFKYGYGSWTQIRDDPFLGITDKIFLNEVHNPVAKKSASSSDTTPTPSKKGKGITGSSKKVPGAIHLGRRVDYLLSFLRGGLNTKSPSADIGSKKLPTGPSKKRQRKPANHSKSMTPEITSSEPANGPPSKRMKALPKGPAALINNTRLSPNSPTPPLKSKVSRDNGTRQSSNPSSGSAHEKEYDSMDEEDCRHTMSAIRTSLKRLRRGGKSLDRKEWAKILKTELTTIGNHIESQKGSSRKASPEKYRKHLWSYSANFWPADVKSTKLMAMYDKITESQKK
# Sequence of Protein translocase subunit SecA (Escherichia coli (strain K12)) (P10408 whole entry): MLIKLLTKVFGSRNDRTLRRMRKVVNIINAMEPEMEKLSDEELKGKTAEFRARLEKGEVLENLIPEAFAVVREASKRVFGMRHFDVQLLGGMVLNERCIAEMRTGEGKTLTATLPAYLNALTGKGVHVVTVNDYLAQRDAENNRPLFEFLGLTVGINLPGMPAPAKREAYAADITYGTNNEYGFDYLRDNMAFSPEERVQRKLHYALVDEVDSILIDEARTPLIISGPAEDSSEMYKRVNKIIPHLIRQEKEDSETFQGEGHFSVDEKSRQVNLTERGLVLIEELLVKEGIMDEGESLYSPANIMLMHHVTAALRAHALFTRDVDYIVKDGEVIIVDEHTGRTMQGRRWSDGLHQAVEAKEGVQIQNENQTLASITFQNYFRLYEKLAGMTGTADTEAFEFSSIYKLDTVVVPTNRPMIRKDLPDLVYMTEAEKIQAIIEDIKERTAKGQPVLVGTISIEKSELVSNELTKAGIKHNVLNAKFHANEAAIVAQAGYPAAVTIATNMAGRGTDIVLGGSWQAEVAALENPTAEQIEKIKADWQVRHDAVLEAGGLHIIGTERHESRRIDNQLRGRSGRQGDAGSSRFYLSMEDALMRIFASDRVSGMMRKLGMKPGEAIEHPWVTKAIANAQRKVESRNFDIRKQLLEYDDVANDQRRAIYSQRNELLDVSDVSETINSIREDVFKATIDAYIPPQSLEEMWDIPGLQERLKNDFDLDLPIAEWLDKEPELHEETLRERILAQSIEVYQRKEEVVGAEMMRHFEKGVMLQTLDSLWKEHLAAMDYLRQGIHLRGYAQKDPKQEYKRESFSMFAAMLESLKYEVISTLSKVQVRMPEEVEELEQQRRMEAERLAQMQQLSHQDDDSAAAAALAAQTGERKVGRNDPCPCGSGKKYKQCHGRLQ
SMILES,Percent Effect [1],Percent Effect [2],Percent Effect [3],Percent Effect [4],Percent Effect (Trypanosoma cruzi),Percent Effect [5],Percent Effect [6],Percent Effect (Homo sapiens),Percent Effect [7],Percent Effect [8],Percent Effect [9]
Cc1ccc(CNC(CN2CCN(C)CC2)c2ccccc2)cc1 (stereo unspecified),-5.66%,8.11%,-8.66%,-0.353%,-2.05%,-1.74%,7.64%,13.4%,3.23%,8.64%,-3.22%
Cc1nnsc1C(=O)N1CCC2(CC1)c1nc[nH]c1CCN2CC(C)C,-4.82%,5.33%,-0.152%,-8.33%,-1.46%,-2.08%,12.4%,-1.57%,1.64%,6.17%,-5.05%
COc1ccccc1OCC(=O)Nc1ncccc1Cl,-3.19%,15.3%,-6.62%,22.9%,2.62%,-2.65%,4.39%,-9.45%,3.16%,10.3%,-3.43%
COCCC(=O)N1CC2(CCN(Cc3ccoc3)C2)C1,-1.14%,13.3%,3.09%,-10.1%,-6.69%,5.36%,17.7%,9.94%,4.25%,1.28%,-1.88%
CC(C)(N)CN1CCC(c2nnc(CN3CCCC3)n2C2CC2)CC1,-7.06%,8%,3.2%,2.76%,-0.0974%,5.73%,15.5%,8.71%,2.73%,6.17%,-4.27%
CC(=O)c1cccc(OCCCC(=O)N(C)Cc2cccc(O)c2)c1,-2.9%,2.7%,5.1%,4.56%,0.193%,4.29%,3.28%,8.19%,-0.529%,0%,-3.66%
Cc1cccc(-c2ccc3nc(C4CCN(CC5CC5)CC4)nn3c2)c1,-0.334%,5.48%,-2.67%,13.9%,3.77%,-0.399%,10.2%,8.44%,3.12%,8.64%,-2.92%
Cc1cnn(CC2CCCCN2C(=O)c2cc(C(N)=O)cs2)c1 (stereo unspecified),-8.81%,1.27%,1.77%,-2.33%,0.308%,-2.37%,8.4%,17.1%,-1.04%,-5.06%,-0.902%
Cc1csc(CNC(=O)Nc2cc(C(F)(F)F)c[nH]c2=O)n1,-1.61%,6.94%,2.39%,2.89%,6.71%,1.77%,13.3%,8.26%,7.37%,10.3%,-3.2%
Cn1cc(CN2CCc3c(nc(-c4ccccn4)[nH]c3=O)C2)cn1,-4.53%,2.67%,8.84%,5.72%,-2.56%,-1.17%,6.78%,-0.565%,12.8%,19.2%,-1.71%
Cc1nn(C)c(C)c1C1COCCN1C(=O)Cc1cccc(F)c1 (stereo unspecified),-0.171%,13.7%,-6.33%,3.58%,-3.13%,-1.82%,17.6%,33.3%,1.07%,5%,-4.69%
